HT1080-NT tox = kills 2HG-producing HT-1080-NT fibrosarcoma cells; AID 686970; actives 1.6% (n = 360,000); HT-1080-NT fibrosarcoma viability, CellTiter-Glo ATP luminescence, 48 h; Potency, µM (series often up to 46.1 µM), actives largely listed as cytotoxic;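 further: NT is the 2HG producing partner of a matched IDH1 knockdown line; nearly all actives have a fitted effect of over 55% in size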
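Compounds were tested in concentration-response format on HT-1080-NT cells for 48 hours at 37 degrees C. Cell viability came from CellTiter-Glo luminescence; curves were classified by r2, response magnitude and activity.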
TDP1 cell noCPT = qHTS for Inhibitors of human tyrosyl-DNA phosphodiesterase 1 (TDP1): qHTS in cells in absence of CPT. DT40 Tdp1-/- hTDP1 cells, no CPT, ATP luminescence, 48 h. actives 15% (n = 420,000). AID 686978, 2013. Potency, µM (highest dose often 46.2 µM), usual class: inhibitors; further: nearly all actives have a fitted effect of over 55% in size
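Compound effects on proliferation are scored in DT40 Tdp1-/-;hTDP1 cells in the absence of CPT. ATP levels (CellTiter-Glo luminescence) are recorded after a ≥48 hr, 37 °C incubation.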
TDP1 cell CPT = growth inhibition of DT40 Tdp1-/-;hTDP1 cells with camptothecin (screen for TDP1 inhibitors); chicken DT40 Tdp1-/-;hTDP1 cells + 20 nM CPT, ATP luminescence, 48 h; Potency, µM (series often up to 46.2 µM), usual class: inhibitors; actives 12% (n = 420,000); further: nearly all actives have a fitted effect of over 55% in size
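Chicken DT40 Tdp1-/- cells complemented with human TDP1, 400 cells/well, exposed to compounds plus 20 nM camptothecin for at least 48 h at 37 C; viability read as ATP content by CellTiter-Glo luminescence.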
IL1B secr inh = inflammasome signaling inhibition, IL-1 beta readout | actives 4.7% (n = 360,000) | THP-1 LPS/ATP IL-1B secretion, AlphaLISA, 16 h; active compounds read low | AID 743279 | activity change, % at 57.5 µM; in the data active means activity change below about -50%; inconclusive means mostly about -30% to -49%
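THP-1 cells pretreated 1 hr with compounds (up to 57.5 uM final), then stimulated with LPS (250 ng/mL final) plus ATP (1.25 mM final); secreted IL-1B measured by AlphaLISA after 16 hr, decreased signal indicating inhibition.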
HT1080 IDH1KD tx = kills HT-1080 cells with IDH1 knockdown. HT-1080 IDH1 knockdown viability, ATP luminescence, 48 h. Potency, µM (titrated, usually from 46.1 µM), usual class: cytotoxic. actives 2% (n = 360,000)
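HT-1080-IDH1KD cells (IDH1 knocked down), 750/well in RPMI with 5% FBS, treated with compound 48 h at 37 degrees C. Viability by CellTiter-Glo luminescence, normalised to DMSO and no-cell wells; concentration-response curves classed.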
A number is an active result; . = inactive; ? = inconclusive; / = no result given; [ ] = another dose, or the depositor's remark. The list is not random: actives were taken first. Their share in the collection is about 19%. Unless noted, the call rests on the fitted dose curve; in most records, active means well fitted curve in the direction sought with a large enough effect; inconclusive means small, poorly fitted or top-dose-only effect, or another doubt; inactive means no such curve, though single readings can be large; an effect the other way counts as inactive or inconclusive.

SMILES	HT1080-NT tox	TDP1 cell noCPT	TDP1 cell CPT	IL1B secr inh	HT1080 IDH1KD tx
COCCCNc1oc(/C=C/c2cc(OC)c(OC)c(OC)c2)nc1C#N	/	23µM	?	/	/
O=C(COc1c(F)c(F)c(C(F)(F)F)c(F)c1F)Nc1ccc(N2CCOCC2)c(Cl)c1	.	?	?	?	.
COc1ccc(CN2CCCC(n3cc(C(=O)NC4CCCC4)nn3)C2)c(O)c1 (configuration not stated)	/	.	?	/	/
COc1ccc(-c2c(C#N)c(N)n(N)c(=O)c2C#N)cc1Cl	.	?	.	.	.
Cn1c(NCc2ccccc2F)nc2cc(-c3ccccc3)sc2c1=O	?	20.6µM	18.4µM	.	.
Cc1noc(C)c1C(=O)Nc1nc2ccccc2s1	.	.	.	.	.
COCCn1c(=S)[nH]c2cc(C(=O)N3CCCC(C)C3)ccc2c1=O (configuration not stated)	.	?	26µM	.	.
COc1ccc(-c2cn(CC3CCCCC3)nn2)cc1	.	.	.	.	.
Cc1cc(NC(=O)COc2ccccc2)ccc1Cl	.	.	.	.	.
CN(C(=O)/C=C/c1ccccc1)C1CCS(=O)(=O)C1 (configuration not stated)	.	.	.	.	.
O=C(CC(c1ccccc1)c1cc(Cl)ccc1O)NCCCN1CCOCC1 (configuration not stated)	.	.	.	.	.
COc1cccc(-c2cc(C(=O)N3CCN(C(=O)c4ccco4)CC3)[nH]n2)c1	.	?	.	.	.
O=C(Cc1csc(Nc2nc(=S)[nH]c3ccccc23)n1)NCc1ccccc1Cl	.	4.61µM	20.6µM	.	.
CC(=O)c1cc(F)ccc1OCC(=O)Nc1ccc2c(c1)OCO2	.	.	.	.	?
Cc1c(C(=O)NCCCN2CCCC2=O)oc2ccc(S(=O)(=O)N3CCOCC3)cc12	.	.	.	.	.
CC(C)c1ccc(CC(=O)N2CCC2(C)C(=O)Nc2ccc3c(c2)OCCO3)cc1 (configuration not stated)	.	?	.	.	.
COc1ccccc1/C=C1/C(=O)N(c2cc(C)cc(C)c2)C(c2cccc([N+](=O)[O-])c2)S1(=O)=O (configuration not stated)	.	?	.	.	.
CN(C)CC(CCC(CN(C)C)C(=O)c1ccccc1)C(=O)c1ccccc1 (configuration not stated)	3.3µM	1.6µM	1.5µM	-100	5.8µM
Cc1ccc(S(=O)(=O)N2CCN(S(=O)(=O)N3CCCCCC3)CC2)cc1	.	.	.	.	.
O=C1C=C(c2cccs2)C[C@H](c2ccccc2)[C@H]1n1nnc([N+](=O)[O-])n1	?	2.91µM	2.59µM	-57.4	2.91µM
O=S(=O)(NCCSc1nnnn1-c1ccccc1)c1cccs1	.	.	.	.	.
Oc1c(C(Nc2cccnc2)c2ccc(C(F)(F)F)cc2)ccc2cccnc12 (configuration not stated)	/	8.9µM	?	/	/
COc1ccccc1C(=O)NCC(c1ccco1)N1CCc2ccccc21 (configuration not stated)	.	23.1µM	14.6µM	.	.
O=C(Nc1ccc(S(=O)(=O)N2CCOCC2)cc1)C1CC1	.	.	.	.	.
COc1ccc(CCNC(=O)CNC(=O)N2CC(=O)Nc3ccccc32)cc1OC	.	.	.	.	.
SMILES	HT1080-NT tox	TDP1 cell noCPT	TDP1 cell CPT	IL1B secr inh	HT1080 IDH1KD tx
Nc1[nH]c(C(=O)c2ccccc2)c(-c2ccccc2C(F)(F)F)c1C(=O)NCCc1c[nH]c2ccccc12	?	?	?	.	?
CCOC(=O)c1c(NC(=O)COC(=O)CCOc2ccc(C)cc2)sc(C(=O)N(C)C)c1C	.	.	.	.	.
O=C1/C(=C\c2ccco2)SC(=S)N1C1CCS(=O)(=O)C1 (configuration not stated)	?	20.6µM	23.1µM	/	?
CCC/C=C/c1ccc(CN2C(C)C(=O)N(Cc3cn(CCOCOC)nn3)CCS2(=O)=O)cc1 (configuration not stated)	.	?	.	.	.
COc1ccc(CCCc2nnc(SCC(=O)Nc3cc(F)ccc3C)o2)cc1	/	11.6µM	?	/	/
COc1ccc(-n2c(CNC(=O)c3ccc(OC)cc3OC)nnc2SC)cc1	/	.	.[9.04 µM]	/	/
COc1ccccc1NC(CC(=O)c1ccccc1)C(=O)OCC(=O)c1ccc(F)cc1 (configuration not stated)	.	?	?	.	.
O=C(Nc1c(Br)cc2c(c1Br)Cc1ccccc1-2)C(Cl)Cl	.	.	.	.	.
COc1ccc(S(=O)(=O)c2c(N)n(Cc3ccco3)c3nc4ccccc4nc23)cc1	.	.	18µM	.	.
CNC(=O)c1cc(S(=O)(=O)Nc2ccc(C)cc2C)ccc1C	.	?	.	.	.
CC1CCCN(C(=O)C2CCN(c3nc(-c4ccccc4)nc4c3CCC4)CC2)C1 (configuration not stated)	.	23.1µM	?	.	.
CCc1nnc(NS(=O)(=O)c2ccc(NC(=O)c3ccc([N+](=O)[O-])s3)cc2)s1	?	.	.	.	.
COc1ccc2c(c1)CCC(C)N2C(=O)C(=O)c1c[nH]c2ccccc12 (configuration not stated)	?	?	20.6µM	.	.
Fc1cccc(CN(C2=NCCN2)c2c(Cl)cccc2Cl)c1	?	21µM	?	.	.
CN(Cc1cn(-c2ccccc2)nc1-c1ccc2c(c1)OCO2)Cc1nccn1C	.	23.1µM	25.9µM	?	.
COC(=O)c1ccc2[nH]c3cccc(/C(=C/c4ccccc4)c4ccccc4)c3c2c1	?	?	?	-58	?
O=C(CS(=O)(=O)c1ccccc1)Nc1nc(-c2ccccc2)cs1	.	?	?	.	.
CCN1CCN(Cc2ccc(NC(=O)c3cc(NC(=O)c4cc(-c5ccc(OC)cc5)n[nH]4)cc(OC)c3)cc2C(F)(F)F)CC1	?	4.61µM	?	.	?
COc1cc(CN2CCNC(=O)C2CC(=O)NCc2csc(C(C)C)n2)cc(OC)c1 (configuration not stated)	.	.	.	.	.
COc1ccccc1NC(=O)C1=C(C)Nc2nc(SCc3ccccc3F)nn2C1c1cccs1 (configuration not stated)	/	9.2µM	8.2µM	/	/
CCN(CC)S(=O)(=O)c1ccc2c(c1)N(CC(=O)Nc1ccc(F)cc1)C(=O)CO2	/	?	.	/	/
COc1ccc(N2CCN(C(=O)Cn3cnc4sc(C)c(S(=O)(=O)N5CCC(C)CC5)c4c3=O)CC2)cc1	/	23µM	?	/	/
Cc1csc(C)[n+]1CC(=O)c1ccccc1	.	.	.	.	.

Screens from PubChem.
